Assay outcomes from PubChem BioAssay.
hgDAF12 agonist: activates the H. glycines DAF-12 receptor ligand-binding domain. 370,000 tested, 1.8% active. activation, % at 6.8 µM. AID 687014. HEK293 GAL4-hgDAF12 UAS-luciferase reporter, agonist luminescence; normalized to butyrate control;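 active means activation above a cutoff set at the mean of all screened compounds plus 3 SD, cut at about 10% in these data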
DAX1 inh-1: inhibitors of DAX1 repression of SF-1 activated StAR promoter; HEK293T StAR-luciferase reporter, SF-1/DAX-1 repression relief; inhibition, % at 6.8 µM; 370,000 tested, 1.1% active; AID 652010;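 active means inhibition above the mean over all tested compounds plus 3 SD, cut at about 3.6% in these data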;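 further: higher inhibition means more luminescence from relief of DAX-1 repression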
DAX1 inh-2: NR0B1 (DAX1) inhibition | P51843 | 340,000 tested, 0.99% active | inhibition, % at 6.75 µM | HEK293 Gal4-DAX1 luciferase reporter, luminescence;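 active means inhibition above the mean over all tested compounds plus 3 SD, cut at about 4.2% in these data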;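 further: inhibition shows as a rise in luminescence from relieved DAX1 repression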
Target sequence (P51843 207-470 limits assumed): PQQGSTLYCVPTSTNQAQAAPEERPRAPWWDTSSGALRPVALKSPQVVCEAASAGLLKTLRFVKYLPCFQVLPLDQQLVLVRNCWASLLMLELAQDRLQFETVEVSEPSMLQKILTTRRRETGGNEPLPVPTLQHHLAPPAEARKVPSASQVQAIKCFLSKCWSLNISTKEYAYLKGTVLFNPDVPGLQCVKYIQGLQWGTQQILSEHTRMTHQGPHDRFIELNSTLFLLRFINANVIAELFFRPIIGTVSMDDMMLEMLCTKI
ssDAF12 agonist: S. stercoralis DAF-12 activation, primary screen. HEK293 ssDAF-12/GRIP1 lit1-tk-luc reporter, luminescence; % of 3 µM dafachronic acid response. 370,000 tested, 1% active. activation, % at 6.8 µM;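 active means activation above the mean over all tested compounds plus 3 SD, cut at about 0.9% in these data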
hcDAF-12 act: activators of H. contortus DAF-12 nuclear receptor | HEK293 hcDAF-12 lit1-tk-luc reporter, luminescence; 0% DMSO, 100% Δ7-dafachronic acid | activation, % at 6.8 µM | 370,000 tested, 1.4% active;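 active means activation above the mean of all tested compounds plus 3 SD, cut at about 5.5% in these data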
Each line names hits and unclear results; the compound was inactive in the other large screens. Compounds with a hit are over-represented: about 4.1% of the library has one in this group of screens.

Cc1cccc(-c2cccc3c4c([nH]c23)[C@@H]2C[C@H](N(C)C(=S)Nc3ccc(C#N)cc3)[C@H]([C@H](C)O)CN2CC4)c1	none (no result: DAX1 inh-2)
Cn1cc(Br)c(C(=O)N2CCc3ccccc32)n1	hcDAF-12 act 5.9
COc1ccccc1CNC(=O)C1CC(c2ccccc2[N+](=O)[O-])=NO1 (stereo unspecified)	hcDAF-12 act 6.1
COc1ccc(CNC(=O)[C@H](C)NC(=O)C2CCN(C(=O)[C@H](CCSC)NC(=O)OC(C)(C)C)CC2)cc1	DAX1 inh-2 6.2
COc1ccc(/[N+]([O-])=C/c2ccoc2)cc1	hgDAF12 agonist 10.9
Cn1c2ccccc2c(=O)c2ccc(NCCc3cccs3)cc21	DAX1 inh-1 4.1
CCOC(=O)CC(=O)Nc1nc2ccccc2s1	none
CC[n+]1c(/C=C/c2ccc(OC(C)=O)c(OC)c2)ccc2ccccc21	none
O=C(NC1CCCCCCC1)c1ccc(F)cc1	hgDAF12 agonist 11.2
CCOC(=O)[C@@]12CCC3=C1N(CCC3)C(=O)[C@H](CC(=O)N1CCCC1)C2	none (no result: DAX1 inh-2)
COc1ccc(OCc2cc(C(=O)N(C)C3CCOCC3)no2)c2ccccc12	ssDAF12 agonist 1.0
CC(COc1ccc(F)cc1)CN1CCC(C(O)(c2ccccc2)c2ccccc2)CC1 (stereo unspecified)	none (no result: DAX1 inh-2)
CN(Cc1cn(C)c2ccccc12)C(=S)Nc1cc(F)cc(F)c1	ssDAF12 agonist 1.2
N=c1ccn(O)cc1CCc1ccccc1	DAX1 inh-2 5.8
CN(C)S(=O)(=O)c1ccc(NC(=O)c2ccccn2)cc1	hgDAF12 agonist 13
O=C(Cc1ccc(F)cc1)N/N=C/c1ccc(-c2ccc(Cl)c(C(=O)O)c2)o1	none
COc1cccc(N2CCN(c3ccc(N4C(=O)CCC4=O)cc3[N+](=O)[O-])CC2)c1	DAX1 inh-2 6.6
O=C(CSC1CC(=O)N(CCc2ccccc2)C1=O)Nc1ccc(Br)cc1 (stereo unspecified)	hcDAF-12 act 5.8
Cc1ccc2c(c1)-c1c(cnn1CC(=O)NCCc1ccc(O)cc1)CO2	none (no result: DAX1 inh-2)
Cc1ccc(NC(=O)CCCc2ccccc2)nc1	DAX1 inh-1 3.8
Cc1c(S(=O)(=O)N2CCCCC2)c(=O)n(C)c(=O)n1C	DAX1 inh-2 4.3
CN(CC1CCOCC1)C(=O)CC1C(=O)NCCN1CC1CCCCC1 (stereo unspecified)	DAX1 inh-2 5.7
COc1ccc(C2C(C(=O)Nc3cc(OC)c(OC)c(OC)c3)CCC(=O)N2c2ccc(OC)cc2)cc1 (stereo unspecified)	none (no result: DAX1 inh-2)
Cc1ccc(NC(=O)C2CCCN(c3nnc(-n4cccc4)s3)C2)c(C)c1 (stereo unspecified)	none (no result: DAX1 inh-2)
O=C(CSCc1ccccc1)Nc1ccc2c(c1)OCO2	DAX1 inh-1 3.8
Cc1ccc(S(=O)(=O)N(C)c2ccc(C(=O)Nc3ccccn3)cc2)cc1	none
O=C(O)CCCNC(=O)CCn1nnc2ccccc2c1=O	none
CCCCN1CCN(C(=O)C2CCN(S(=O)(=O)c3ccc4[nH]c(=O)oc4c3)CC2)CC1	none (no result: DAX1 inh-2)
Cn1cc([N+](=O)[O-])c(C(=O)NCc2cc3ccccc3[nH]2)n1	ssDAF12 agonist 1.8
CCC(=O)Nc1nc2ccc3nc(C)sc3c2s1	hgDAF12 agonist 10.7
CCNC(=S)N/N=C(\C)c1cccc([N+](=O)[O-])c1	none
Cc1ccc(S(=O)(=O)N2CCC(C(=O)NCc3ccccc3CN3CCCC3)CC2)cc1	none
COc1cccc(C(=O)NCCn2ccc3ccccc32)c1	hgDAF12 agonist 12.1
O=C(OCC#CCSc1nnc(-c2cccc3ccccc23)o1)C1CCCC1	none (no result: DAX1 inh-1, DAX1 inh-2)
COC(=O)[C@]12C[C@H](CC(=O)NCCC(C)C)C(=O)N(Cc3ccc4c(c3)OCO4)C1=C[C@H](C(C)(C)C)O[C@@H]2C	none (no result: DAX1 inh-2)
O=C(NCc1ccccc1Cl)C1CCC(CNS(=O)(=O)c2cccc3cccnc23)CC1 (stereo unspecified)	none (no result: DAX1 inh-2)
COc1ccc(/C=C/c2ccc3ccccc3[n+]2C)cc1OC	none (no result: hgDAF12 agonist, DAX1 inh-1, ssDAF12 agonist, hcDAF-12 act)
CC(=O)Nc1nc2ccccc2n1Cc1ccc(Cl)cc1	none
O=C(Cn1cnc2ccccc2c1=O)c1ccc(Cl)cc1	hgDAF12 agonist 11
Cc1ccc2[nH]c(=O)c(NC(N)=S)nc2c1	none
Nc1cc2c(cc1Br)-c1ccc(F)cc1C2O (stereo unspecified)	hgDAF12 agonist 11.6
Cc1cc(C)n(-c2nc3ccccc3c3nc(C)nn23)n1	none
COc1ccc(S(=O)(=O)Nc2cc(Cl)ccc2OC)cc1	ssDAF12 agonist 2.7
O=C(Nc1nc(-c2ccccc2)c(-c2ccccc2)s1)c1ccc(S(=O)(=O)N2CCCCC2)cc1	none
Cc1nc2ccc(S(=O)(=O)NCC(=O)NCc3ccc(F)cc3)cc2s1	none (no result: DAX1 inh-2)
N/C(=N\OC(=O)Cc1cccs1)c1ccc([N+](=O)[O-])cc1	hgDAF12 agonist 11.2
CCOCC(=O)Nc1nc2ccc(OCC)cc2s1	hgDAF12 agonist 11
CCc1nc2ccc(C(=O)N(CC)CCN(C)C)cn2c1N(CC)C(=O)NCCc1ccccc1	none (no result: DAX1 inh-2)
O=C(Nc1ccc(F)cc1F)c1cc(-c2ccc(Cl)cc2)nc2ccccc12	none (no result: DAX1 inh-2)
CCCCN1C2CCCC1CC(NC(=O)c1ccccc1Cl)C2 (stereo unspecified)	DAX1 inh-2 4.7
CCCCN1CC(=O)N2[C@H](C[C@@]3(C)c4ccccc4N(S(=O)(=O)c4ccccc4)[C@@H]23)C1=O	none (no result: DAX1 inh-2)
Nc1ccc2nc(SCc3ccccc3F)sc2c1	ssDAF12 agonist 1.0
CC1(C)Cc2c(c(N3CCOCC3)nc3sc(C(=O)Nc4ccccc4)c(N)c23)CO1	hgDAF12 agonist 11.6, hcDAF-12 act 6.2
Cc1ccc(CONC(=O)c2cccc([N+](=O)[O-])c2)cc1	DAX1 inh-2 4.7
N#C/C(=N\Nc1ccccc1)C(=N)N1CCOCC1	none
CCOC(=O)N1Cc2cc3ccccc3nc2C1	ssDAF12 agonist 0.9
Cc1ccc(CNC(=O)OC(C)(C)C)c(/C=C/S(=O)(=O)NCCc2ccccc2)c1	none (no result: DAX1 inh-2)
COc1cc(-n2c(C)nc3cc(C(=O)N4CCCCC4)ccc32)cc(OC)c1OC	none (no result: DAX1 inh-2)
Clc1cccc(Cl)c1C[n+]1cccc2ccccc21	none
CNc1cncc(-c2ccc(OC)cc2)n1	none (no result: DAX1 inh-2)
O=C(COC(=O)COc1ccccc1[N+](=O)[O-])Nc1ccc(S(=O)(=O)N2CCCCC2)cc1	ssDAF12 agonist 1.2
COc1cc2c(cc1[N+](=O)[O-])n(C(C)C)c(=O)n2C(C)C	DAX1 inh-2 5.5
O=C(Nc1nncs1)c1cc2c(s1)CCC2	hgDAF12 agonist 12
Clc1ccc(-c2cc(-c3nnc4sc(Cc5cccs5)nn34)[nH]n2)cc1	none (no result: DAX1 inh-2)
CNc1nc(Oc2cccc(NC(C)=O)c2)c2sccc2n1	none (no result: DAX1 inh-2)
Cn1c(=NC(=O)C(C)(C)C)sc2cccc(F)c21	DAX1 inh-2 4.3
